The panel holds about 79,000 compounds, 15% with a hit somewhere; the sample as a whole holds those more often. Values without a mark were called inactive. Calls of active or inactive are those of the source. No stated cut-off is given here; in the data, active means growth inhibition above about 70%; inactive means the rest.
What was measured:
[1] = NCI Yeast Anticancer Drug Screen. Data for the rad52 strain (AID 147);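 further: 0% = growth of vehicle-treated control cultures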; conditions: S. cerevisiae rad52 mutant growth inhibition, active compounds read high
In short: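 Yeast strain carrying a DNA damage repair alteration was exposed to test compounds. Growth inhibition was measured relative to vehicle-treated controls.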

[2] = NCI Yeast Anticancer Drug Screen. Data for the wt1 strain (AID 149);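 further: 0% = growth of vehicle-treated wt1 cultures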; conditions: S. cerevisiae wt1 strain (SPY 50644) growth inhibition, active compounds read high
In short: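 Measured: growth of wt1 yeast under compound versus vehicle treatment, reported as inhibition.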

[3] = NCI Yeast Anticancer Drug Screen. Data for the rad50EPP+ strain (AID 151);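 further: 0% = growth of vehicle-treated control cultures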; conditions: S. cerevisiae rad50 mutant strain, active compounds read high
In short: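 Yeast strain carrying rad50 alteration (rad50EPP+) exposed to compounds; growth inhibition measured relative to vehicle-treated controls.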

[4] = NCI Yeast Anticancer Drug Screen. Data for the mgt1 strain (AID 153); conditions: S. cerevisiae mgt1 mutant growth inhibition, active compounds read high
In short: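 Yeast mgt1 strain (DNA repair/cell-cycle alteration panel) exposed to compounds; growth inhibition measured relative to vehicle-treated controls.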

[5] = NCI Yeast Anticancer Drug Screen. Data for the rad50 strain (AID 155);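 further: 0% = growth of vehicle-only cultures of the same strain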; conditions: S. cerevisiae rad50 strain growth inhibition, active compounds read high
In short: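 Growth of the mutant yeast was measured after compound exposure and referenced to vehicle-treated cultures.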

[6] = NCI Yeast Anticancer Drug Screen. Data for the mec2-1 strain (AID 157); conditions: S. cerevisiae mec2-1 strain, active compounds read high
In short: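 mec2-1 yeast strain, carrying an alteration in DNA damage repair or cell cycle control, was exposed to compounds; growth inhibition was measured relative to vehicle-treated controls.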

[7] = NCI Yeast Anticancer Drug Screen. Data for the rad14 strain (AID 159);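 further: 0% = growth of vehicle-treated control cultures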; conditions: S. cerevisiae rad14 strain growth inhibition, active compounds read high
In short: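 Here, inhibition of yeast growth was measured after compound exposure, using a strain with a genetic defect in DNA damage repair and vehicle-treated cultures as the reference.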

[8] = NCI Yeast Anticancer Drug Screen. Data for the sgs1 mgt1 strain (AID 161);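 further: 0% = growth of cultures given vehicle only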; conditions: S. cerevisiae sgs1 mgt1 strain, active compounds read high
In short: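 Percent growth inhibition was derived by comparing compound-exposed mutant yeast with vehicle-exposed cultures. The strain carries alterations in DNA damage repair.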

[9] = NCI Yeast Anticancer Drug Screen. Data for the CLN2oe strain (AID 163);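 further: 0% = growth of vehicle-only control cultures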; conditions: S. cerevisiae CLN2oe strain, active compounds read high
In short: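 Yeast cells carrying a defined cell-cycle control alteration were exposed to test compounds. Growth inhibition was scored against vehicle-treated control cultures.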

[10] = NCI Yeast Anticancer Drug Screen. Data for the cln2 rad14 strain (AID 165);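 further: 0% = growth equal to vehicle treated cultures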; conditions: S. cerevisiae cln2 rad14 strain, active compounds read high
In short: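 Yeast carrying cln2 and rad14 alterations (cell cycle control and DNA damage repair) were exposed to compounds. Growth inhibition was measured against vehicle-treated controls.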

[11] = NCI Yeast Anticancer Drug Screen. Data for the bub3 strain (AID 167); conditions: S. cerevisiae bub3 mutant strain, active compounds read high
In short: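 Whole-cell yeast assay. The mutant strain was incubated with compounds, and growth inhibition was determined by comparison with vehicle-treated cells.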

[12] = NCI Yeast Anticancer Drug Screen. Data for the wt2 strain (AID 169);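 further: 0% = growth of vehicle-treated yeast cultures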; conditions: S. cerevisiae wt2 strain growth inhibition, active compounds read high
In short: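 Yeast cells were exposed to test compounds, and growth inhibition was measured relative to vehicle-treated controls.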

[13] = NCI Yeast Anticancer Drug Screen. Data for the mlh1 strain (AID 171);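 further: 0% = growth of vehicle-treated control cultures of the same strain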; conditions: S. cerevisiae mlh1 strain growth inhibition, active compounds read high
In short: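 Yeast carrying a defined genetic alteration in DNA damage repair or cell cycle control were exposed to test compounds. Growth inhibition was measured relative to vehicle-treated controls.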

[14] = NCI Yeast Anticancer Drug Screen. Data for the sgs1 strain (AID 173);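 further: 0% = growth of vehicle-only control cultures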; conditions: S. cerevisiae sgs1 mutant, active compounds read high
In short: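 Yeast mutant strains carrying defined defects in DNA damage repair or cell cycle control were exposed to test compounds. Growth inhibition was scored against vehicle-treated controls.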

[15] = NCI Yeast Anticancer Drug Screen. Data for the mlh1 rad18 strain (AID 175); conditions: S. cerevisiae mlh1 rad18 strain growth inhibition, active compounds read high
In short: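 Growth inhibition of the yeast strain was measured after compound exposure and expressed relative to vehicle-treated controls. The strain carries defined defects in DNA damage repair.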

[16] = NCI Yeast Anticancer Drug Screen. Data for the rad18 strain (AID 177); conditions: S. cerevisiae rad18 mutant growth inhibition, active compounds read high
In short: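 Yeast carrying a defined DNA damage repair alteration were exposed to compounds. Growth inhibition was expressed relative to vehicle-treated controls.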

[17] = at 5.0 µM (retest, dose inferred, filed as 0.5)
[18] = at 50.0 µM (retest, dose inferred, filed as 5.0)

## CC(C)(C)N=C(NO)c1ccccc1
[1]; at 1.2 µM
  growth inhibition: 0%
[1]; at 3.7 µM
  growth inhibition: 1%
[1]; at 11.0 µM
  growth inhibition: 8%
[1]; at 33.0 µM
  growth inhibition: 25%
[1]; at 100.0 µM
  growth inhibition: 68%
[2]; at 1.2 µM
  growth inhibition: 0%
[2]; at 3.7 µM
  growth inhibition: 0%
[2]; at 11.0 µM
  growth inhibition: 5%
[2]; at 33.0 µM
  growth inhibition: 8%
[2]; at 100.0 µM
  growth inhibition: 45%
[3]; at 1.2 µM
  growth inhibition: 0%
[3]; at 3.7 µM
  growth inhibition: 3%
[3]; at 11.0 µM
  growth inhibition: 14%
[3]; at 33.0 µM
  growth inhibition: 35%
[3]; at 100.0 µM
  growth inhibition: 63%
[4]; at 1.2 µM
  growth inhibition: -2%
[4]; at 3.7 µM
  growth inhibition: 1%
[4]; at 11.0 µM
  growth inhibition: 2%
[4]; at 33.0 µM
  growth inhibition: 27%
[4]; at 100.0 µM
  growth inhibition: 57%
[5]; at 1.2 µM
  growth inhibition: -2%
[5]; at 3.7 µM
  growth inhibition: -1%
[5]; [17]
  growth inhibition: -6%
[5]; at 11.0 µM
  growth inhibition: 2%
[5]; at 33.0 µM
  growth inhibition: 14%
[5]; [18]
  growth inhibition: 41%
[5]; at 50.0 µM
  growth inhibition: 70.2% (active)
[5]; at 100.0 µM
  growth inhibition: 55%
[6]; at 1.2 µM
  growth inhibition: -3%
[6]; at 3.7 µM
  growth inhibition: 0%
[6]; [17]
  growth inhibition: -2%
[6]; at 11.0 µM
  growth inhibition: 2%
[6]; at 33.0 µM
  growth inhibition: 12%
[6]; [18]
  growth inhibition: 2%
[6]; at 50.0 µM
  growth inhibition: 2.9%
[6]; at 100.0 µM
  growth inhibition: 53%
[7]; at 1.2 µM
  growth inhibition: -3%
[7]; at 3.7 µM
  growth inhibition: -3%
[7]; at 11.0 µM
  growth inhibition: 0%
[7]; at 33.0 µM
  growth inhibition: 10%
[7]; at 100.0 µM
  growth inhibition: 46%
[8]; [17]
  growth inhibition: 7%
[8]; [18]
  growth inhibition: 55%
[8]; at 50.0 µM
  growth inhibition: 74% (active)
[9]; at 1.2 µM
  growth inhibition: -9%
[9]; at 3.7 µM
  growth inhibition: -7%
[9]; at 11.0 µM
  growth inhibition: -2%
[9]; at 33.0 µM
  growth inhibition: -4%
[9]; at 100.0 µM
  growth inhibition: 47%
[10]; [17]
  growth inhibition: 8%
[10]; [18]
  growth inhibition: 49%
[10]; at 50.0 µM
  growth inhibition: 43.7%
[11]; at 1.2 µM
  growth inhibition: -6%
[11]; at 3.7 µM
  growth inhibition: -9%
[11]; [17]
  growth inhibition: -11%
[11]; at 11.0 µM
  growth inhibition: -4%
[11]; at 33.0 µM
  growth inhibition: -9%
[11]; [18]
  growth inhibition: 42%
[11]; at 50.0 µM
  growth inhibition: 0.3%
[11]; at 100.0 µM
  growth inhibition: 27%
[12]; at 1.2 µM
  growth inhibition: 1%
[12]; at 3.7 µM
  growth inhibition: 1%
[12]; at 11.0 µM
  growth inhibition: 8%
[12]; at 33.0 µM
  growth inhibition: 20%
[12]; at 100.0 µM
  growth inhibition: 67%
[13]; at 1.2 µM
  growth inhibition: 3%
[13]; at 3.7 µM
  growth inhibition: 1%
[13]; at 11.0 µM
  growth inhibition: 7%
[13]; at 33.0 µM
  growth inhibition: 20%
[13]; at 100.0 µM
  growth inhibition: 64%
[14]; at 1.2 µM
  growth inhibition: 1%
[14]; at 3.7 µM
  growth inhibition: 7%
[14]; at 11.0 µM
  growth inhibition: 14%
[14]; at 33.0 µM
  growth inhibition: 39%
[14]; at 100.0 µM
  growth inhibition: 76% (active)
[15]; [17]
  growth inhibition: 3%
[15]; [18]
  growth inhibition: 76% (active)
[15]; at 50.0 µM
  growth inhibition: 81.4% (active)
[16]; at 1.2 µM
  growth inhibition: 1%
[16]; at 3.7 µM
  growth inhibition: -1%
[16]; at 11.0 µM
  growth inhibition: 38%
[16]; at 33.0 µM
  growth inhibition: 38%
[16]; at 100.0 µM
  growth inhibition: 82% (active)

## O=C(O)c1cc2ccc(Cl)cc2c(O)c1C1=CCCCC1
[1]; at 1.2 µM
  growth inhibition: 6%
[1]; at 3.7 µM
  growth inhibition: 8%
[1]; at 11.0 µM
  growth inhibition: 26%
[1]; at 33.0 µM
  growth inhibition: 46%
[1]; at 100.0 µM
  growth inhibition: 78% (active)
[2]; at 1.2 µM
  growth inhibition: -10%
[2]; at 3.7 µM
  growth inhibition: 2%
[2]; at 11.0 µM
  growth inhibition: 6%
[2]; at 33.0 µM
  growth inhibition: 28%
[2]; at 100.0 µM
  growth inhibition: 73% (active)
[3]; at 1.2 µM
  growth inhibition: 8%
[3]; at 3.7 µM
  growth inhibition: 8%
[3]; at 11.0 µM
  growth inhibition: 13%
[3]; at 33.0 µM
  growth inhibition: 13%
[3]; at 100.0 µM
  growth inhibition: 33%
[4]; at 1.2 µM
  growth inhibition: 7%
[4]; at 3.7 µM
  growth inhibition: -15%
[4]; at 11.0 µM
  growth inhibition: 1%
[4]; at 33.0 µM
  growth inhibition: 42%
[4]; at 100.0 µM
  growth inhibition: 84% (active)
[5]; at 1.2 µM
  growth inhibition: -7%
[5]; at 3.7 µM
  growth inhibition: -5%
[5]; [17]
  growth inhibition: 33%
[5]; at 11.0 µM
  growth inhibition: 11%
[5]; at 33.0 µM
  growth inhibition: 36%
[5]; [18]
  growth inhibition: 58%
[5]; at 50.0 µM
  growth inhibition: 74.3% (active)
[5]; at 100.0 µM
  growth inhibition: 76% (active)
[6]; at 1.2 µM
  growth inhibition: 22%
[6]; at 3.7 µM
  growth inhibition: 18%
[6]; [17]
  growth inhibition: -1%
[6]; at 11.0 µM
  growth inhibition: 22%
[6]; at 33.0 µM
  growth inhibition: 40%
[6]; [18]
  growth inhibition: 58%
[6]; at 50.0 µM
  growth inhibition: 69.1%
[6]; at 100.0 µM
  growth inhibition: 69%
[7]; at 1.2 µM
  growth inhibition: -6%
[7]; at 3.7 µM
  growth inhibition: -10%
[7]; at 11.0 µM
  growth inhibition: 9%
[7]; at 33.0 µM
  growth inhibition: 30%
[7]; at 100.0 µM
  growth inhibition: 75% (active)
[8]; [17]
  growth inhibition: 0%
[8]; [18]
  growth inhibition: 76% (active)
[8]; at 50.0 µM
  growth inhibition: 79.8% (active)
[9]; at 1.2 µM
  growth inhibition: 17%
[9]; at 3.7 µM
  growth inhibition: -2%
[9]; at 11.0 µM
  growth inhibition: 4%
[9]; at 33.0 µM
  growth inhibition: 40%
[9]; at 100.0 µM
  growth inhibition: 71% (active)
[10]; [17]
  growth inhibition: 12%
[10]; [18]
  growth inhibition: 63%
[10]; at 50.0 µM
  growth inhibition: 56.9%
[11]; at 1.2 µM
  growth inhibition: 14%
[11]; at 3.7 µM
  growth inhibition: -8%
[11]; [17]
  growth inhibition: 26%
[11]; at 11.0 µM
  growth inhibition: -5%
[11]; at 33.0 µM
  growth inhibition: 32%
[11]; [18]
  growth inhibition: 64%
[11]; at 50.0 µM
  growth inhibition: 60.4%
[11]; at 100.0 µM
  growth inhibition: 78% (active)
[12]; at 1.2 µM
  growth inhibition: 5%
[12]; at 3.7 µM
  growth inhibition: 5%
[12]; at 11.0 µM
  growth inhibition: 23%
[12]; at 33.0 µM
  growth inhibition: 52%
[12]; at 100.0 µM
  growth inhibition: 87% (active)
[13]; at 1.2 µM
  growth inhibition: 26%
[13]; at 3.7 µM
  growth inhibition: 24%
[13]; at 11.0 µM
  growth inhibition: 41%
[13]; at 33.0 µM
  growth inhibition: 68%
[13]; at 100.0 µM
  growth inhibition: 87% (active)
[14]; at 1.2 µM
  growth inhibition: 23%
[14]; at 3.7 µM
  growth inhibition: 23%
[14]; at 11.0 µM
  growth inhibition: 39%
[14]; at 33.0 µM
  growth inhibition: 65%
[14]; at 100.0 µM
  growth inhibition: 88% (active)
[15]; [17]
  growth inhibition: -7%
[15]; [18]
  growth inhibition: 74% (active)
[15]; at 50.0 µM
  growth inhibition: 62.4%
[16]; at 1.2 µM
  growth inhibition: 22%
[16]; at 3.7 µM
  growth inhibition: 21%
[16]; at 11.0 µM
  growth inhibition: 25%
[16]; at 33.0 µM
  growth inhibition: 52%
[16]; at 100.0 µM
  growth inhibition: 81% (active)
